Data taken from PubChem BioAssay.
Measured potencies and affinities stand elsewhere. Results filed as inconclusive are left out. Activity calls are given as the source filed them. Unless noted, the rule behind the calls is not given here.

How the values were obtained:
[1] = CMV-driven luciferase expression suppression in HEK293 – cell-based, luminescence, dry powder, counter-screen for Pax8 inhibitor project, dose response (AID 743020;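 active = signal-lowering compounds whose fitted half-maximal concentration is at or below twice the top tested dose in every run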;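 note: HEK293 cells stably expressing the CMV luciferase reporter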)
[2] = general cell-killing toxicity readout – plate reader, dry powder samples, cytotoxicity control for PAX8 inhibitor project, dose response (AID 743021)
[3] = OVCAR-3 cell viability loss – plate reader, dry powder samples, PAX8 inhibitor project, dose response (AID 743044); settings: max activity: at 35 µM, hits give low values unless noted
[4] = toxicity toward immortalized ovarian surface epithelium – cell-based, plate reader, dry powder samples, cytotoxicity control for PAX8 inhibitor project, dose response (AID 743045);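 note: 0% = neutral control median and -100% = positive control median; more negative values mean more cell killing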
[5] = A2780 cell killing – plate reader, dry powder samples, cytotoxicity control, dose response (AID 743046);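 note: 0% = neutral control wells and -100% = cytotoxic reference compound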
[6] = IGROV1 cell killing – plate reader, dry powder samples, PAX8 inhibitor project, dose response (AID 743043);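 note: more negative means fewer viable cells or more cytotoxicity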
[7] = OVCAR8 cell viability loss – plate reader, dry powder samples, PAX8 project, dose response (AID 743197)

Measured: max activity

C[C@H]1CCCCO[C@H](CN(C)Cc2ccc(C(F)(F)F)cc2)[C@@H](C)CN([C@@H](C)CO)C(=O)c2cc(NS(=O)(=O)c3ccc(Cl)cc3)ccc2O1
inactive: [1] | [2] | [3] 16.3% [at 1 µM, hits give low values] | [4] | [5]

C[C@H](CO)N1C[C@H](C)[C@H](CN(C)S(=O)(=O)c2ccc(Cl)cc2)OCCCC[C@H](C)Oc2ccc(NS(=O)(=O)c3ccc(F)cc3)cc2C1=O
inactive: [1] | [2] | [6] | [3] 20.8% | [4] | [7]

Cc1c(Nc2cc(Cl)c3nonc3c2[N+](=O)[O-])c(=O)n(-c2ccccc2)n1C
inactive: [2]

C[C@@H]1CN([C@H](C)CO)C(=O)c2cc(NS(=O)(=O)c3ccc(Cl)cc3)ccc2O[C@@H](C)CCCCO[C@@H]1CN(C)Cc1ccccc1
inactive: [1] | [6] | [3] 22% [at 1 µM, hits give low values] | [4] | [5] | [7]

C[C@H]1CCCCO[C@H](CN(C)Cc2ccc(C(F)(F)F)cc2)[C@@H](C)CN([C@@H](C)CO)C(=O)c2cc(NC(=O)c3ccccc3)ccc2O1
not listed: [3] | [6]
inactive: all other assays above

C[C@@H]1CN([C@@H](C)CO)C(=O)c2cc(NC(=O)c3ccccc3)ccc2O[C@@H](C)CCCCO[C@@H]1CN(C)Cc1ccc(C(F)(F)F)cc1
not listed: [3] | [7]
inactive: all other assays above

COc1ccc(-c2ccc(C3[C@@H]4CN(C(=O)Nc5cccc(F)c5)C[C@H]3N4)cc2)cc1 (stereo partly specified)
inactive: [1] | [4] | [5]
